Source: PubChem BioAssay (NCI)
Compounds without any hit were thinned out: in the full panel of roughly 83,000, 20% have a hit.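 Plates (96-well) were seeded with cells, treated with compound at one concentration, and incubated for 48 hours before percent growth was determined.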 A number with no mark means an inactive call. Calls of active or inactive are those of the source. Rule for the calls: active = growth percent below 10; inactive = the rest.

What was measured:
Experiment in all cases: NCI-60 one-dose screen, 48 h (100 = growth as untreated, 0 = no growth, -100 = all killed)
Settings in all cases: 10 µM unless noted
SR leukemia = tested on: SR leukemia
RPMI-8226 leukemia = tested on: RPMI-8226 leukemia
OVCAR-8 ovarian = tested on: OVCAR-8 ovarian
OVCAR-5 ovarian = tested on: OVCAR-5 ovarian
OVCAR-4 ovarian = tested on: OVCAR-4 ovarian
SK-OV-3 ovarian = tested on: SK-OV-3 ovarian
IGROV1 ovarian = tested on: IGROV1 ovarian
OVCAR-3 ovarian = tested on: OVCAR-3 ovarian
HS 578T breast = tested on: HS 578T breast
NCI/ADR-RES ovarian = tested on: NCI/ADR-RES ovarian
T-47D breast = tested on: T-47D breast
BT-549 breast = tested on: BT-549 breast
MDA-MB-435 melanoma = tested on: MDA-MB-435 melanoma
SW-620 colon = tested on: SW-620 colon
MCF7 breast = tested on: MCF7 breast
HCT-116 colon = tested on: HCT-116 colon
HCC-2998 colon = tested on: HCC-2998 colon
KM12 colon = tested on: KM12 colon

SMILES | growth (SR leukemia) | growth (RPMI-8226 leukemia) | growth (OVCAR-8 ovarian) | growth (OVCAR-5 ovarian) | growth (OVCAR-4 ovarian) | growth (SK-OV-3 ovarian) | growth (IGROV1 ovarian) | growth (OVCAR-3 ovarian) | growth (HS 578T breast) | growth (NCI/ADR-RES ovarian) | growth (T-47D breast) | growth (BT-549 breast) | growth (MDA-MB-435 melanoma) | growth (SW-620 colon) | growth (MCF7 breast) | growth (HCT-116 colon) | growth (HCC-2998 colon) | growth (KM12 colon)
CC[C@H](CC[C@@H](C)[C@H]1CC[C@H]2[C@@H]3CC=C4C[C@@H](OCCc5nn[nH]n5)CC[C@]4(C)[C@H]3CC[C@]12C)C(C)C | 105% | 113% | 108% | 108% | 104% | 96.8% | 100% | 103% | 113% | 98.3% | 90.2% | 116% | 112% | 121% | 101% | 95.1% | 109% | 100%
CCN(CC)CCOC(COc1cc(C)cc(C)c1)COc1cc(C)cc(C)c1 | -20.8% (active) | 0.427% (active) | 58.6% | 55.6% | 50.9% | 67.1% | 12.6% | 58.4% | 61.6% | 41.5% | 18.8% | 50.9% | 19.5% | 24.1% | 17.5% | 7.06% (active) | 16.8% | 31.7%
COc1ccc(NC(=O)c2sc3nc(C)c(C(=O)CCc4cccc(OC)c4)cc3c2N)cc1 | 20.4% | 45.7% | 90.9% | 68.9% | 76.5% | 70.5% | 75.8% | 26.1% | 82% | 61.3% | 67.6% | 79.6% | -10.4% (active) | 64.7% | 16.5% | 45.6% | 56% | 56.1%
COc1nc(N)nc(-n2c(-c3ccc(C)cc3)nc3ccccc32)c1NCc1ccc(C)cc1 | 80.5% | 81.2% | 94.1% | 88.5% | 95% | 110% | 80.1% | 111% | 83.6% | 90.1% | 79% | 101% | 102% | 98.1% | 91.8% | 84.5% | 103% | 89.6%
CCCCCOc1ccc(/C=N/Nc2cc(C)nc3ccc(Br)cc23)cc1 | -9.53% (active) | -8.25% (active) | -46.3% (active) | 106% | 4.88% (active) | 102% | -11.7% (active) | -83.2% (active) | 85.5% | 63.6% | 83.4% | 103% | -46.9% (active) | -61.2% (active) | -73% (active) | -79.9% (active) | -58.3% (active) | -65.5% (active)
COc1ccc(/C(=C\c2ccccc2)C(=O)O)cc1OC | 108% | 102% | 105% | 87.5% | 103% | 105% | 96% | 104% | 97% | 93.8% | 85.7% | 102% | 106% | 97.4% | 93.7% | 102% | 103% | 103%
C[C@]12CCc3nc(Nc4cccc(O)c4)sc3C1=CC[C@@H]1[C@@H]2CC[C@]2(C)/C(=N\NC(N)=S)CC[C@@H]12 | 8.77% (active) | -22.2% (active) | 30.5% | 58.8% | 39% | 29.9% | -35.5% (active) | -54% (active) | -0.0546% (active) | 47.8% | 19.5% | 7.62% (active) | 5.53% (active) | -50% (active) | -39.3% (active) | -61.8% (active) | 65.3% | 13.5%
CCOC(=O)Oc1c(OC)cc(C(=O)O[C@@H]2C[C@@H]3CN4CCc5c([nH]c6cc(OC)ccc56)[C@H]4C[C@@H]3[C@H](C(=O)OC)[C@H]2OC)cc1OC | -2.39% (active) | -5.39% (active) | 75.9% | 90.5% | 94.7% | 91.9% | 82.3% | 38.5% | 72.1% | 56.5% | 38.6% | 77.5% | 70.9% | 48.4% | 83.8% | 1.57% (active) | 68.7% | 39.8%
CCN(CC)CCCCCCNc1cc(OC)cc2cccnc12 | -51.2% (active) | -8.8% (active) | 20.7% | 97.7% | 44.6% | 101% | 88.8% | -44.2% (active) | 92.5% | 82.9% | 92.5% | 83.9% | 17.8% | -64.5% (active) | 20% | -54.4% (active) | 84.1% | 76%
CCOC(=O)c1c(SC)nn(-c2cc(=O)[nH]c3ccc(Br)cc23)c1N | 91% | 101% | 95.6% | 112% | 86.2% | 98.5% | 102% | 105% | 91.8% | 100% | 92.9% | 116% | 107% | 94.2% | 93.4% | 89.5% | 102% | 99%
CC(C)Cc1ccc(C(C)C(=O)NCc2c[nH]c3ccc(Cl)cc23)cc1 (configuration not stated) | 80.5% | 78.5% | 93.4% | 98.9% | 88% | 98.9% | 86.9% | 95.5% | 82.8% | 92.5% | 69.8% | 88.8% | 66.6% | 90.9% | 89.5% | 85.9% | 103% | 83.5%
COc1ccc(C2CC(c3cccc(Nc4ccncc4)c3)=NN2c2ccc(Cl)cc2)cc1 (configuration not stated) | 1.94% (active) | 0.0835% (active) | -23.4% (active) | 74.1% | 37.7% | 63.9% | 23% | 39.6% | 60.7% | 62.3% | 65.7% | 105% | -85.4% (active) | -89.4% (active) | -16.8% (active) | 108% | -13.5% (active) | -72.1% (active)
CCCC1C(C(=O)OCC)=C(N)Oc2cc(O)ccc21 (configuration not stated) | 90.1% | 98.5% | 107% | 108% | 89.3% | 88.3% | 76.4% | 96.6% | 101% | 94.3% | 88.8% | 94% | 90.6% | 97.1% | 103% | 88.3% | 105% | 98.2%
Fc1ccc(C2CC(c3cccc(Nc4ccncc4)c3)=NN2c2ccccc2)cc1 (configuration not stated) | 2.49% (active) | 1.2% (active) | 55.1% | 85.3% | 51.9% | 70.8% | 44% | 64% | 73.1% | 73% | 71% | 87.7% | -54.8% (active) | -65.4% (active) | 8.89% (active) | 61.9% | 3.99% (active) | 8.85% (active)
c1ccc(C2CC(c3cccc(Nc4ccncc4)c3)=NN2c2ccccc2)cc1 (configuration not stated) | 5.55% (active) | 16.2% | 68.5% | 81.6% | 67.5% | 84.1% | 62.6% | 78.3% | 82.5% | 74.2% | 92.1% | 92.7% | 15.3% | -44.4% (active) | 14.4% | -67.1% (active) | 3.07% (active) | 44.7%
Cn1c(COC(=O)NCCn2ccnc2)nc2c(N3CCOCC3)nc(-c3ccccc3)nc21 | 1.63% (active) | -29.4% (active) | -12.9% (active) | -91% (active) | -87.8% (active) | 50.2% | -96% (active) | -89.7% (active) | -33% (active) | -1.95% (active) | -36.1% (active) | -78.2% (active) | -91.2% (active) | -68.8% (active) | -67% (active) | -74.6% (active) | -82.1% (active) | -69.3% (active)
C[C@H]1[C@H](C)CC[C@]2(CO)CC[C@]3(C)C(=CC[C@@H]4[C@@]5(C)CCCNC(C)(C)[C@@H]5CC[C@]43C)[C@H]12 | -49.9% (active) | -39.7% (active) | 9.93% (active) | 28.4% | 18.5% | 69.6% | -57.9% (active) | 6.84% (active) | 10.5% | 17.6% | 1.1% (active) | -66% (active) | -73.9% (active) | -69.6% (active) | -29.4% (active) | -94.7% (active) | -38.7% (active) | 0.124% (active)
COc1ccc(/C=C/C(=O)c2ccc(Nc3ncnc4ccccc34)cc2)cc1OC | 16.7% | -11.4% (active) | 65% | 103% | 85.5% | 102% | 76.3% | 74.9% | 110% | 78.1% | 78.6% | 56.3% | 7.77% (active) | 27.5% | 16.1% | 9.59% (active) | 29.9% | 16.3%
CC[C@@]12C=CCN3CC[C@]4(c5cc(NC(=O)COc6cc(OCC(=O)Nc7cc8c(cc7OC)N(C)[C@H]7[C@@](O)(C(=O)OC)[C@H](OC(C)=O)[C@]9(CC)C=CCN%10CC[C@]87[C@@H]%109)cc7oc(-c8ccccc8)cc(=O)c67)c(OC)cc5N(C)[C@@H]4[C@](O)(C(=O)OC)[C@H]1OC(C)=O)[C@H]32 | 10.6% | 8.92% (active) | 28.8% | 30.2% | 28.8% | 23.5% | -70% (active) | -26.8% (active) | 39.4% | 95.5% | 77.3% | 61.4% | 42% | 20.3% | 26.1% | 0.866% (active) | -8.78% (active) | -39.3% (active)
